A selection: hits, their analogues and other compounds. The true share with any hit is near 0.89%.
CIT2 TOR yeast: alters CIT2-GFP fluorescence in TOR pathway yeast screen. GFP response vs DMSO, % at 10 µM. S. cerevisiae CIT2-GFP strain, flow cytometry, 3 h; 100 means same as DMSO wells. actives 0.065% (n = 320,000);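 active = GFP response relative to DMSO above a set limit, near the screen mean plus 3 SD, cut at about 150% in these data; inconclusive = Fewer than 70 cells measured for a yeast strain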;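 note: ratio of well median GFP fluorescence to mean of DMSO wells on the plate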
MEP2-GFP yeast: yeast TOR pathway MEP2-GFP modulation; GFP response vs DMSO, % at 10 µM; S. cerevisiae MEP2-GFP strain, flow cytometry GFP, 3 h; 100% = DMSO control level; actives 0.51% (n = 330,000);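 active = GFP response versus DMSO above a set limit, roughly screen mean plus 3 SD, cut at about 180% in these data; inconclusive = fewer than 70 cells counted for a yeast strain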;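 note: median GFP fluorescence of the barcode-gated MEP2-GFP cells per well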
LAP4 TOR yeast: alters LAP4-GFP fluorescence in TOR pathway yeast screen. AID 2023. GFP response vs DMSO, % at 10 µM. actives 0.34% (n = 320,000). S. cerevisiae LAP4-GFP multiplex, flow cytometry GFP, 3 h; median GFP as percent of DMSO wells;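 active = GFP response vs DMSO above a set limit, about the screen mean plus 3 SD, cut at about 150% in these data; inconclusive = under 70 cell events counted for the yeast strain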
RPL19A TOR yeast: yeast TOR pathway RPL19A-GFP modulation; S. cerevisiae RPL19A-GFP strain, flow cytometry, 3 h; stronger effect = lower value; percent response vs DMSO, % at 10 µM; AID 2025; actives 0.3% (n = 330,000);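 active = percent response vs DMSO below 50%; inconclusive = fewer than 70 events counted for the yeast strain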;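 note: median channel GFP fluorescence of the barcoded RPL19A-GFP strain; ratio of sample median GFP to plate DMSO average so 100% = DMSO; lower means less RPL19A-GFP as with rapamycin TOR inhibition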
AGP1 TOR yeast: yeast TOR pathway AGP1-GFP modulation; S. cerevisiae AGP1-GFP multiplex flow cytometry, 3 h; GFP as percent of DMSO wells; GFP response vs DMSO, % at 10 µM; actives 0.02% (n = 320,000);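 active = GFP response relative to DMSO above a set limit, near screen average plus 3 SD, cut at about 150% in these data; inconclusive = fewer than 70 cells counted for the yeast strain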;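 note: median GFP channel fluorescence of the gated AGP1 strain per well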
The depositor's hits bear a star; ? = inconclusive; . = no result shown; [ ] = another dose, or the depositor's remark.

SMILES | CIT2 TOR yeast | MEP2-GFP yeast | LAP4 TOR yeast | RPL19A TOR yeast | AGP1 TOR yeast
COc1ccc(C(O)Cn2cc([N+](=O)[O-])nc2C)cc1 (stereo unspecified) | 99.0 | 89.8 | 100.9 | 96.0 | 109.3
COC(=O)Cc1c(C)c2ccc(O)c(CNCc3ccc(OC)c(OC)c3)c2oc1=O | ? | 546.7*[may fluoresce violet] | 90.5 | 69.5 | ?
COc1cccc(CNC(=O)Cn2nc(C)c([N+](=O)[O-])c2C)c1 | 95.3 | 101.2 | 93.5 | 99.8 | 98.0
Nc1nc(Nc2cccc(F)c2)nc(NCCO)c1[N+](=O)[O-] | 102.6 | 97.9 | 106.1 | 97.0 | 106.2
CC(=O)Oc1ccc(Oc2ccc(-c3noc(C)n3)cc2)cc1 | 99.7 | 104.8 | 100.2 | 95.6 | 90.0
CS(=O)(=O)N(CC(=O)N1CCC(C(N)=O)CC1)c1ccc(Oc2ccccc2)cc1 | ? | 255.3*[may fluoresce violet] | 97.9 | 44.8*[may fluoresce violet] | ?
COc1cc(NC(=O)C/C(C)=N/NC(=O)c2ccccn2)c(OC)cc1Cl | ? | 324.4*[may fluoresce violet] | 83.8 | 48.1*[may fluoresce violet] | ?
O=C(OCc1cnc(Cl)s1)c1ccccc1Cl | 84.3 | 96.9 | 100.3 | 94.8 | 74.6
COC(=O)c1ccccc1C(=O)N1CCOCCN(C(=O)c2ccccc2C(=O)OC)CCOCC1 | ? | 188.2*[may fluoresce violet] | 67.6 | 30.8*[may fluoresce violet] | ?
O=C(Nc1ccccc1)c1cc2ccccc2o1 | 80.7 | 91.6 | 100.5 | 90.3 | 83.7
Fc1ccccc1CNc1nc(-c2cccnc2)nc2ccccc12 | 95.8 | 105.0 | 100.4 | 98.7 | 99.1
CN(C)c1nc(C#N)nc(N(C)C)n1 | 101.2 | 103.2 | 99.7 | 100.2 | 104.0
Cc1ccc(CNS(=O)(=O)c2ccc(CN3C(=O)c4cccnc4C3=O)cc2)o1 | ? | 126.7 | 81.8 | 26.7*[may fluoresce violet] | ?
CCOC(=O)Cn1c2c(c(=N)c3ccccc31)CCC2 | ? | 229.4*[may fluoresce violet] | 98.2 | 54.8 | .
Cc1ccc(O)c(CNc2cnc3ccccc3c2)c1 | ? | 223.1*[may fluoresce violet] | 92.8 | 52.7 | 16.8
O=C(O)CC1(CC(=O)Nc2cc3ccccc3cn2)CCCCC1 | 96.1 | 103.2 | 99.7 | 99.5 | 101.2
CCN(CC)CCN(C(=O)CN1C(=O)CCC1=O)c1nc2cc3c(cc2s1)OCO3 | ? | 200.2*[may fluoresce violet] | 83.0 | 50.4 | ?
CC(C)(C)NC(=O)CSCc1c(Cl)cccc1Cl | 109.2 | 94.8 | 91.7 | 113.8 | 93.0
O=C(NCC(=O)N1CCCC1)c1cccs1 | 144.7 | 174.4 | 151.6* | 111.4 | 119.5
CN1CCSc2ccc(C(=O)Nc3cccc(F)c3)cc21 | 72.3 | 104.4 | 153.2* | 94.4 | 91.3
N=c1c(C(=O)NCCN2CCOCC2)cc2c(=O)n3ccccc3nc2n1CCCN1CCOCC1 | ? | 247.5*[may fluoresce violet] | 77.8 | 51.7 | ?
COc1ccc(OC)c(C(=O)c2nc3c(n2O)CCCCC3)c1 | ? | 822.5*[may fluoresce violet] | 103.0 | 19.6*[may fluoresce violet] | 23.6
CC1CCCCC12NC(=O)N(CC(=O)N1CCN(C(=O)c3ccco3)CC1)C2=O (stereo unspecified) | 96.3 | 92.0 | 93.4 | 92.4 | 97.8
CC(=O)C1=C(O)C(=O)N(CCC(=O)O)C1c1cccc(F)c1 (stereo unspecified) | ? | 199.5*[may fluoresce violet] | 90.6 | 69.3 | 21.4
COc1ccc2nc(C)c(C(N)=O)cc2c1 | 85.2 | ? | ? | ? | ?
SMILES | CIT2 TOR yeast | MEP2-GFP yeast | LAP4 TOR yeast | RPL19A TOR yeast | AGP1 TOR yeast
Cc1ccc(S(=O)(=O)NCC(=O)N(CC(=O)NCc2ccco2)Cc2ccc(F)cc2)cc1 | ? | 278.9*[may fluoresce violet] | 85.4 | 66.7 | 24.7
COc1cc(NCC(=O)Nc2cccc(S(=O)(=O)N3CCCCC3)c2)cc(OC)c1OC | 96.4 | 103.7 | 100.0 | 97.2 | 99.3
CCCCOc1ccc(C(=O)Nc2cccc(-n3cnnn3)c2)cc1OC | 106.1 | 108.8 | 95.5 | 99.9 | 101.1
O=C(O)/C=C/C(=O)Nc1ccc(Oc2ncnc3cc(Cl)ccc23)nc1 | 92.9 | 102.4 | 111.1 | 97.1 | 104.6
O=C(O)c1ccc(-c2nc(-c3ccccc3)c(-c3cccs3)[nH]2)cc1 | 111.9 | 104.6 | 105.0 | 110.4 | 104.6
COc1ccc(-n2c(=S)[nH]c3cc(C(=O)NCCCN4CCCC4=O)ccc3c2=O)cc1OC | ? | ? | ? | 47.2*[may fluoresce violet] | ?
C=CCn1c(-c2c[nH]c3ccccc23)n[nH]c1=S | 89.4 | 96.5 | 99.1 | 93.9 | 93.8
O=C(O)Cc1ccc2ccc3ccccc3c2c1 | 94.6 | 100.8 | 157.5* | 75.6 | 112.2
CCOc1cccc(-c2cc(-c3n[nH]c(=S)n3CC)c3ccccc3n2)c1 | ? | 267.8*[may fluoresce violet] | ? | 44.6*[may fluoresce violet] | ?
COc1ccc(C2C(C(=O)NCc3ccccc3)=C(C)Nc3ncnn32)cc1OC (stereo unspecified) | ? | 199.8*[may fluoresce violet] | 60.4 | 65.0 | ?
Cc1ccc(-n2nnnc2CSc2nnc(-c3ccc(O)cc3)o2)cc1 | 104.8 | 109.0 | 95.4 | 100.8 | 103.6
C=CCn1c(=N)c(C(=O)NCCCOC)cc2c(=O)n3cc(C)ccc3nc21 | ? | 775.2*[may fluoresce violet] | 247.3*[may fluoresce violet] | 34.5*[may fluoresce violet] | ?
Cc1cc(C)c(-n2c(SCC(=O)N3CCOCC3)n[nH]c2=O)c(C)c1 | 96.2 | 106.6 | 98.9 | 102.3 | 96.0
O=C(CCCC(=O)OCC(=O)c1ccc(Cl)cc1)NC1CCCCC1 | 103.6 | 101.3 | 98.5 | 96.8 | 96.3
COc1ccccc1NC(=O)CC(=O)Nc1ccccc1OC | 100.2 | 100.5 | 89.4 | 103.4 | 96.6
Cc1cccc(N(C(=O)Cc2cccs2)C(C(=O)NC2CCCC2)c2ccncc2)c1 (stereo unspecified) | ? | 438.3*[may fluoresce violet] | 83.1 | 50.2 | ?
COCCCNC(=O)c1cc2c(-c3ccc(Cl)cc3)nn(C)c2s1 | 97.0 | 101.5 | 101.1 | 99.7 | 100.1
O=C(NCCCN1CCOCC1)c1cc2c([nH]c3ccccc32)c(-c2cccc(Br)c2)n1 | ? | 343.6*[may fluoresce violet] | 100.0 | 19.2*[may fluoresce violet] | 48.0
O=C(N/N=C/c1ccccc1[N+](=O)[O-])c1ccc2c(c1)OCCO2 | ? | 430.0*[may fluoresce violet] | 98.6 | 46.1*[may fluoresce violet] | 33.1
CC(=O)c1ccc(N2CCN(S(=O)(=O)c3ccc4c(c3)CC(C)N4C(C)=O)CC2)cc1 (stereo unspecified) | 86.0 | 120.8 | 85.6 | 37.5* | 17.1
COc1ccccc1N1CCN(S(=O)(=O)CCNC(=O)c2cccc(F)c2)CC1 | 100.8 | 99.5 | 98.1 | 96.2 | 100.4
CC(C)(C)NC(=O)CN(C(=O)CCC(=O)Nc1nccs1)c1ccc(F)cc1 | 116.3 | 271.9* | 109.7 | 96.3 | 85.4
COC(c1ccccc1)c1nc2ccccc2[nH]c1=O (stereo unspecified) | ? | 188.3*[may fluoresce violet] | 65.6 | 54.1 | ?
